Source: PubChem BioAssay (NCI)
About 83,000 compounds went through this panel and 20% of them were active in at least one assay; those are over-represented in the sample as a whole.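 Compound tested at a single concentration for 48 hours in 96-well plates; a percent growth value below 10 was scored as active.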 Activity calls are given as the source filed them.

These molecules were tested on T-47D breast (assay: NCI-60 one-dose screen, 48 h (100 = growth as untreated, 0 = no growth, -100 = all killed)). Conditions: 10 µM unless noted.

Row | Structure (SMILES) | growth
1 | CCn1cc(-c2ccnc(NCCNS(=O)(=O)c3cccc4ccccc34)c2)c(-c2cccc(O)c2)n1 | 85.9% (inactive)
2 | Cc1ccc(-c2cc(O)c(-c3ccc(C)cc3C)cc2O)c(C)c1 | 67.1% (inactive)
3 | CCc1ccc(-c2ccc(COc3ccc(CC4SC(=O)NC4=O)cc3)cc2)cc1 (stereo not drawn) | 41% (inactive)
4 | CCCn1ccnc1C(O)c1ccc(OCc2ccccc2)c(OC)c1 (stereo not drawn) | 83.3% (inactive)
5 | O=C(Nc1cc(F)cc2cccnc12)c1cnc(N2CCNCC2)cn1 | 18% (inactive)
6 | O=C(CCCSc1nc(-c2ccccc2)cc(-c2ccccc2)n1)NO | -2.43% (active)
7 | O=C(CCN1CCCCC1)c1ccc(Cl)cc1 | 92.6% (inactive)
8 | O=C(NCCCNC(=O)OCc1ccc2c(Br)cc(Br)c(O)c2n1)OCc1ccc2c(Br)cc(Br)c(O)c2n1 | -58.2% (active)
9 | Cc1ccc(N)c(O)c1 | 94.1% (inactive)
10 | COc1cc2c(=O)[nH]c3cc([N+](=O)[O-])ccc3c2cc1[N+](=O)[O-] | 49.1% (inactive)
11 | C/C=C/C1OC23CCCCC2C(C#N)(C(=N)O3)C1(C#N)C#N (stereo not drawn) | 84.9% (inactive)
12 | Cc1ccc(S(=O)(=O)NCCCNc2nccc(-c3c(-c4cccc(F)c4)nc4occn34)n2)cc1 | 39.5% (inactive)
13 | COc1ccc2c(c1)C(C)Cc1c(ncnc1-n1cnc3ccccc31)N2C (stereo not drawn) | 56.9% (inactive)
14 | Clc1ccccc1/C=N\Nc1ccccn1 | 62.1% (inactive)
15 | CC(C)C1=NOC(=O)C1=Cc1cn(-c2ccccc2)nc1-c1cccc([N+](=O)[O-])c1 | 84.5% (inactive)
16 | CC(C)C1=NOC(=O)C1=Cc1cn(-c2cccnc2)nc1-c1ccccc1 | 92.6% (inactive)
17 | O=C1COCCN1c1ccc(NCc2cn(Cc3ccccc3)c3ccccc23)cc1 | 44.9% (inactive)
18 | COc1ccc(N(c2nc(-c3ccc([N+](=O)[O-])cc3)cs2)C(C)C)cc1 | 53.4% (inactive)
19 | OC(c1ccc(Cl)cc1)(c1ccc(Cl)cc1)C(O)(c1ccc(Cl)cc1)c1ccc(Cl)cc1 | 32.9% (inactive)
20 | O=C(NCc1ccc(Cn2c(=O)sn(-c3ccccc3)c2=O)cc1)OCc1ccc2c(Br)cc(Br)c(O)c2n1 | -49.8% (active)
21 | O=S(=O)(NCCNc1nccc(-c2c(-c3cccc(F)c3)nc3occn23)n1)c1ccc(C(F)(F)F)cc1 | 61.9% (inactive)
22 | O=C(Nc1ccc(Cl)c(C(F)(F)F)c1)Nc1ccc(-c2cccnc2)cc1N1CCC(CO)CC1 | 5.62% (active)
23 | O=C(CCNCc1ccccc1)c1ccccc1 | 104% (inactive)
